For test [1], the target named is Sphingosine kinase 1 (Homo sapiens) (UniProt Q9NYA1). The settings on record: at 1 µM.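 Note: mean SPHK1 inhibition value reported from the GSK PKIS kinase panel screen.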
Test [2] deals with T1, Sphingosine kinase 2 (Homo sapiens) (UniProt Q9NRA0).
T1 sequence (whole entry): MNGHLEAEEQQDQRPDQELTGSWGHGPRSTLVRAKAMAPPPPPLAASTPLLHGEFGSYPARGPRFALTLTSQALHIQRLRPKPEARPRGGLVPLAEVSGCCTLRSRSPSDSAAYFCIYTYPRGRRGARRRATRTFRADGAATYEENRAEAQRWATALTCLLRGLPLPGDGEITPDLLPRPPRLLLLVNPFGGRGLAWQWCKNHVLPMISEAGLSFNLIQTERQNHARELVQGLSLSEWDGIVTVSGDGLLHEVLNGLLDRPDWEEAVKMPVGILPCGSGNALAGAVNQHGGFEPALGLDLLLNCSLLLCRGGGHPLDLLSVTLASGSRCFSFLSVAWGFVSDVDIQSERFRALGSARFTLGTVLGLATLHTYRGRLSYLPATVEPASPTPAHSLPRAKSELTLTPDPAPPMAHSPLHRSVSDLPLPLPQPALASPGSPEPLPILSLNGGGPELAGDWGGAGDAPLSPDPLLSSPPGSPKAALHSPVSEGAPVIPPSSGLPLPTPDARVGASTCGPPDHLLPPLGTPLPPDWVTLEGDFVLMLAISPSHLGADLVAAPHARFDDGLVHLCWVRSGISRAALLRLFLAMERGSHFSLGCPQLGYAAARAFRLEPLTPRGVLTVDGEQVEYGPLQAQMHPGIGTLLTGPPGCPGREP
The settings on record: at 0.1 µM.

The target of test [3] is T1, Sphingosine kinase 2 (Homo sapiens). The following applies: at 1 µM.
Test [4] concerns the target Casein kinase II subunit alpha (Homo sapiens) (UniProt P68400). The settings on record: at 0.1 µM.
Test [5] shares this target. The settings on record: at 1 µM.
Test [6] has as its target T2, Inhibitor of nuclear factor kappa-B kinase subunit alpha (Homo sapiens) (UniProt O15111).
T2 sequence (whole entry): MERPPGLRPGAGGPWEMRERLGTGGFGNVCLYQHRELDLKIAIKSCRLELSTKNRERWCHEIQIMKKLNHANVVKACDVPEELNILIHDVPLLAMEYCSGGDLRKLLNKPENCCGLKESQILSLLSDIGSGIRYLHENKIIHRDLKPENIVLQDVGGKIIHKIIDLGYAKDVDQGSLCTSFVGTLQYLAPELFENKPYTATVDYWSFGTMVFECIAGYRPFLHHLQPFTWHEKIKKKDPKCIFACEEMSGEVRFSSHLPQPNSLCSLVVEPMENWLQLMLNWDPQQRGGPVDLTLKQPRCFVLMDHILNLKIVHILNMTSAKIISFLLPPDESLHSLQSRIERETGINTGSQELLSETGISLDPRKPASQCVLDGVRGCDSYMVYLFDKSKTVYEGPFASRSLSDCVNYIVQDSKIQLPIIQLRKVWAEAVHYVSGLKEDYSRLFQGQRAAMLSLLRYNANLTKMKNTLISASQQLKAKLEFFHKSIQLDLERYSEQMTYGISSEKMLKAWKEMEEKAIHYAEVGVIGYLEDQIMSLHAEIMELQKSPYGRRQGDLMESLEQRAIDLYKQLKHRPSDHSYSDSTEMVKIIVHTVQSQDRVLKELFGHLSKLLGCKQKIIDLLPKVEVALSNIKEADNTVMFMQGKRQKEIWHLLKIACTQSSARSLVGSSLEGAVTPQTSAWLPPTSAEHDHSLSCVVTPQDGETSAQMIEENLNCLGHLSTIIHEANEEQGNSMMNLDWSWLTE
The settings on record: at 0.1 µM.

For test [7], the target named is T2, Inhibitor of nuclear factor kappa-B kinase subunit alpha (Homo sapiens). The following applies: at 1 µM.
For test [8], the target named is T3, Inhibitor of nuclear factor kappa-B kinase subunit beta (Homo sapiens) (UniProt O14920).
T3 sequence (whole entry): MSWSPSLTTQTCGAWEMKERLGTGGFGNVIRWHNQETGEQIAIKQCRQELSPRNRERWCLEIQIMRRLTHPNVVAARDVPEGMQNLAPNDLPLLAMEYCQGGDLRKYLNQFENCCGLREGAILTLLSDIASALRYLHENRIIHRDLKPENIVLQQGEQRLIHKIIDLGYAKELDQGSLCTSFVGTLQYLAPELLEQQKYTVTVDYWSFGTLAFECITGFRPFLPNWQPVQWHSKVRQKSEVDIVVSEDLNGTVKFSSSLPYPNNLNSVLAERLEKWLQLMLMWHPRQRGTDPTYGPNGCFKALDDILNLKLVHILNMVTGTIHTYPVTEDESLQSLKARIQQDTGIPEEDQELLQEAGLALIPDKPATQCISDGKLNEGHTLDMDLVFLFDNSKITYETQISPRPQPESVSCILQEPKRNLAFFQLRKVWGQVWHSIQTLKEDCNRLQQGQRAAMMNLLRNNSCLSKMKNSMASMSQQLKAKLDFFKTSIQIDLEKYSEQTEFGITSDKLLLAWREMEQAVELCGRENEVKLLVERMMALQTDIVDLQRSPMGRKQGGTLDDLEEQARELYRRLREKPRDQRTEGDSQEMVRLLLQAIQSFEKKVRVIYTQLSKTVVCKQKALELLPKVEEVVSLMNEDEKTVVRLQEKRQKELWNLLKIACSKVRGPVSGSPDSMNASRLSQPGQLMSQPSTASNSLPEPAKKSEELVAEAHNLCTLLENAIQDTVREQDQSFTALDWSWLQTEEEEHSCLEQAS
The following applies: at 0.1 µM.

Test [9] addresses T3, Inhibitor of nuclear factor kappa-B kinase subunit beta (Homo sapiens). The settings on record: at 1 µM.
Test [10] addresses T4, Inhibitor of nuclear factor kappa-B kinase subunit epsilon (Homo sapiens) (UniProt Q14164).
T4 sequence (whole entry): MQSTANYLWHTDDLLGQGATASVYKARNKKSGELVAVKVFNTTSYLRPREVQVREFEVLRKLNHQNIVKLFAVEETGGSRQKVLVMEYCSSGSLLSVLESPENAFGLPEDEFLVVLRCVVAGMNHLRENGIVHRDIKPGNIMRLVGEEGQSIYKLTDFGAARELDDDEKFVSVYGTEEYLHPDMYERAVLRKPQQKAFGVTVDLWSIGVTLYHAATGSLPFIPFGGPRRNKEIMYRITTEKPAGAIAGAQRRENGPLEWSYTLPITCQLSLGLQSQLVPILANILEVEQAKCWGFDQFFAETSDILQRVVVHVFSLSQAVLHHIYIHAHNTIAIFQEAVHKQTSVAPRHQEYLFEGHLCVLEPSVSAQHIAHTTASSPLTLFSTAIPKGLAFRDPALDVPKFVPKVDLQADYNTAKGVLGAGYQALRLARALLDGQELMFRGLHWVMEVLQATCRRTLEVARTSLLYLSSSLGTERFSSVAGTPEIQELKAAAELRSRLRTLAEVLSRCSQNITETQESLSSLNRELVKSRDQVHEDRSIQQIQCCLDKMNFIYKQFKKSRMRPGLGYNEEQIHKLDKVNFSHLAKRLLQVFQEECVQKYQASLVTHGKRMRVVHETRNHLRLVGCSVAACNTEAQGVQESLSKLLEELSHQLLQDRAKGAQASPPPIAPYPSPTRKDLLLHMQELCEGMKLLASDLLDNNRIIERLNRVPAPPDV
The following applies: at 0.1 µM.

In test [11] the target is T4, Inhibitor of nuclear factor kappa-B kinase subunit epsilon (Homo sapiens). The settings on record: at 1 µM.
Test [12] addresses T5, Serine/threonine-protein kinase Nek1 (Homo sapiens) (UniProt Q96PY6).
T5 sequence (whole entry): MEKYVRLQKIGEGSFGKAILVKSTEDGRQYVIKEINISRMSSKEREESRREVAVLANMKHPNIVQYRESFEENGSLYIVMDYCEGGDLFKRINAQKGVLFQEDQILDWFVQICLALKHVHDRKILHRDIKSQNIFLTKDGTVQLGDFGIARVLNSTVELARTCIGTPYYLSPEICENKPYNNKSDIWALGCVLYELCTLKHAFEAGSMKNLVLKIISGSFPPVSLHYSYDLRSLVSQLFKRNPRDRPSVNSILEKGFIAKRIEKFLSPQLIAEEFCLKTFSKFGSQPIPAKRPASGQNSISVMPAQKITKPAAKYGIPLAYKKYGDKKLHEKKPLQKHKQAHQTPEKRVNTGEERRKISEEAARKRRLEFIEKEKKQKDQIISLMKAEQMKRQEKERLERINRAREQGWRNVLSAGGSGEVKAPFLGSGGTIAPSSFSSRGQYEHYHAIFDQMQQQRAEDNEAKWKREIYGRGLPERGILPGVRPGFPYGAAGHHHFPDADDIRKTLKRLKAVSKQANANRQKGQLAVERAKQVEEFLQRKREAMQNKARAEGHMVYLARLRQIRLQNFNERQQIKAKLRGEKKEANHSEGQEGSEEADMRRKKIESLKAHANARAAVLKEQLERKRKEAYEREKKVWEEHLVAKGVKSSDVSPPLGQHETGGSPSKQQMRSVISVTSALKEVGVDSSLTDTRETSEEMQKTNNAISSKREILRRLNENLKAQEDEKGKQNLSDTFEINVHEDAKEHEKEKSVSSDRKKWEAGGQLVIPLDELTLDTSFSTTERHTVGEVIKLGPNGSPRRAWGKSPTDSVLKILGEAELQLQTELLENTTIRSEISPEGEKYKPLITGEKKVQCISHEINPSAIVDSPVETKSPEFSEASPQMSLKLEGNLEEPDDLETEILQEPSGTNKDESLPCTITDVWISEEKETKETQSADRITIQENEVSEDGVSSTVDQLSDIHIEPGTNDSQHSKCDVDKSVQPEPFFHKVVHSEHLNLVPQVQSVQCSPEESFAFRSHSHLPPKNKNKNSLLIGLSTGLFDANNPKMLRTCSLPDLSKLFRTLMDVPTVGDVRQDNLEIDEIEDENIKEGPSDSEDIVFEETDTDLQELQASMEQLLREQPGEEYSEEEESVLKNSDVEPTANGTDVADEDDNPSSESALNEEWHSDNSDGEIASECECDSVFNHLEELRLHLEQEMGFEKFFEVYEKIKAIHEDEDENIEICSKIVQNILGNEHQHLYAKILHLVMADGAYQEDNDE
The settings on record: at 0.1 µM.

Test [13] addresses T5, Serine/threonine-protein kinase Nek1 (Homo sapiens). The settings on record: at 1 µM.
For test [14], the target named is T6, Serine/threonine-protein kinase Nek2 (Homo sapiens) (UniProt P51955).
T6 sequence (whole entry): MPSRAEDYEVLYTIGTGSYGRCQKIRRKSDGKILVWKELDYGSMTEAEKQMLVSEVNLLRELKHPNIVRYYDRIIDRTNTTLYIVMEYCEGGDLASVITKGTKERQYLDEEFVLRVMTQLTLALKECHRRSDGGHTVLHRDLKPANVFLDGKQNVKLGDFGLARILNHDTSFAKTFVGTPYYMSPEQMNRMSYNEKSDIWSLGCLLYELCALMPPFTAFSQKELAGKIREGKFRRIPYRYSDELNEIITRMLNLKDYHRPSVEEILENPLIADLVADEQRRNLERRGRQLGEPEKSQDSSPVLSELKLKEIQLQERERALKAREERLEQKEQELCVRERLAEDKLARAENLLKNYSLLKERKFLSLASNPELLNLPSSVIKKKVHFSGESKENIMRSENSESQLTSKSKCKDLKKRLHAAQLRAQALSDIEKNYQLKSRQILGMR
The following applies: at 0.1 µM.

In test [15] the target is T6, Serine/threonine-protein kinase Nek2 (Homo sapiens). The following applies: at 1 µM.
In test [16] the target is Serine/threonine-protein kinase Nek6 (Homo sapiens) (UniProt Q9HC98). The settings on record: at 0.1 µM.
Serine/threonine-protein kinase Nek6 (Homo sapiens), sequence (Q9HC98 whole entry): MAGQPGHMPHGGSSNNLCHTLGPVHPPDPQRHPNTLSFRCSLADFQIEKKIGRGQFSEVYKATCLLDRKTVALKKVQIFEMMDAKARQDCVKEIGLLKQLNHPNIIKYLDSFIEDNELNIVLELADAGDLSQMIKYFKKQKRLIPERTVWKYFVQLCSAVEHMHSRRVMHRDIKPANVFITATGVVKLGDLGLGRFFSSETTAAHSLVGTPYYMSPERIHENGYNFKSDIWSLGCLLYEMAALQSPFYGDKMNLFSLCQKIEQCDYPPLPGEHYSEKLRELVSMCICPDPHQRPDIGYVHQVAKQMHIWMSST
Test [17] has the same target. The settings on record: at 1 µM.
The target in test [18] is Serine/threonine-protein kinase Nek7 (Homo sapiens) (UniProt Q8TDX7). The settings on record: at 0.1 µM.
Serine/threonine-protein kinase Nek7 (Homo sapiens), sequence (Q8TDX7 whole entry, looked up): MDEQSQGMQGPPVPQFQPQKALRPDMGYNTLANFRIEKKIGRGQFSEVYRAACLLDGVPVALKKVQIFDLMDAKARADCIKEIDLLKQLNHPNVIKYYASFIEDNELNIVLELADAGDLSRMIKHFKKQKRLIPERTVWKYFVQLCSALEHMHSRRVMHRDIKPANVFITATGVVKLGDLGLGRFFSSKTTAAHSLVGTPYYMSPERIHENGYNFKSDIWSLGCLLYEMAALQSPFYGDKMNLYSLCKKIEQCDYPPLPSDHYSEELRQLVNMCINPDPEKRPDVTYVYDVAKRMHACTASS
The target is the same in test [19]. The settings on record: at 1 µM.
For test [20], the target named is T7, Serine/threonine-protein kinase Nek9 (Homo sapiens) (UniProt Q8TD19).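 Note: reported value is the mean percent inhibition of NEK9.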
T7 sequence (whole entry): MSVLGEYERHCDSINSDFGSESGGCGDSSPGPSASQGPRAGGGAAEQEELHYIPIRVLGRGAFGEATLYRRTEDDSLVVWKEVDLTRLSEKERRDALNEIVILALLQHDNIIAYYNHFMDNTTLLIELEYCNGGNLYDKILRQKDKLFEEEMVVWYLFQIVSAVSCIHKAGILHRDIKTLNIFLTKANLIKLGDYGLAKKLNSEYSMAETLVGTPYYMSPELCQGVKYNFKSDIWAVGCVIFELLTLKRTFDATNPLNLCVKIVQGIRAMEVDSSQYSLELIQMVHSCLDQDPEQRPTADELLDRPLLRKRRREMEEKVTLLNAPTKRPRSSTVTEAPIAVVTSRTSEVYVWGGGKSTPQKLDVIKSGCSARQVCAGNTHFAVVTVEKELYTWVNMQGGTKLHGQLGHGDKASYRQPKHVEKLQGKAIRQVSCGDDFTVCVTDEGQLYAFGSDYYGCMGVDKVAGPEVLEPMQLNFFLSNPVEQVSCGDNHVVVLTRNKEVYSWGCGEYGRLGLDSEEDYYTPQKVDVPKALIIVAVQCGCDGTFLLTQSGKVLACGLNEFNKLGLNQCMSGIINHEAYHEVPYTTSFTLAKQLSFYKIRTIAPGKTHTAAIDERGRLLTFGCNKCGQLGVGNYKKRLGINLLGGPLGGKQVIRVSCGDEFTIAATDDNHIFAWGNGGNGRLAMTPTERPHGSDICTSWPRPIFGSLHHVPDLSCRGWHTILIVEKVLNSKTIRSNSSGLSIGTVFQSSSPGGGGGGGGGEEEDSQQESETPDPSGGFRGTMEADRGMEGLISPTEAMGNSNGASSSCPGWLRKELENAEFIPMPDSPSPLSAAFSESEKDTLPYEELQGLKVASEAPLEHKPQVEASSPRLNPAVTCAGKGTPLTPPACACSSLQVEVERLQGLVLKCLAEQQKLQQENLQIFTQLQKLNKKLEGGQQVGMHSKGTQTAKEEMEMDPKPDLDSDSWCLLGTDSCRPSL
The settings on record: at 0.1 µM.

The values below come from ChEMBL document CHEMBL1961873, “Compounds: GSK PKIS; Assays: Nanosyn kinase panel” (2012).

Casein kinase II subunit alpha (Homo sapiens), sequence (P68400 whole entry, looked up): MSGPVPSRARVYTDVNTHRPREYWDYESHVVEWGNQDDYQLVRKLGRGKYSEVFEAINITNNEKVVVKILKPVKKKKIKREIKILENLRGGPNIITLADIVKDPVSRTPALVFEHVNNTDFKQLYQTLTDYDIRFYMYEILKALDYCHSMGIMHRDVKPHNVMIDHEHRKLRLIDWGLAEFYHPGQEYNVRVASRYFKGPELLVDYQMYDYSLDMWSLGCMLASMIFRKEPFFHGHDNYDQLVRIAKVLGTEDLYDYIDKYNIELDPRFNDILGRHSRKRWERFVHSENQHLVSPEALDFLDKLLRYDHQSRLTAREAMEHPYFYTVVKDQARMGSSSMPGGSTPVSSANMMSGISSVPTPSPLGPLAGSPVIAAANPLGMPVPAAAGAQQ
Sphingosine kinase 1 (Homo sapiens), sequence (Q9NYA1 whole entry): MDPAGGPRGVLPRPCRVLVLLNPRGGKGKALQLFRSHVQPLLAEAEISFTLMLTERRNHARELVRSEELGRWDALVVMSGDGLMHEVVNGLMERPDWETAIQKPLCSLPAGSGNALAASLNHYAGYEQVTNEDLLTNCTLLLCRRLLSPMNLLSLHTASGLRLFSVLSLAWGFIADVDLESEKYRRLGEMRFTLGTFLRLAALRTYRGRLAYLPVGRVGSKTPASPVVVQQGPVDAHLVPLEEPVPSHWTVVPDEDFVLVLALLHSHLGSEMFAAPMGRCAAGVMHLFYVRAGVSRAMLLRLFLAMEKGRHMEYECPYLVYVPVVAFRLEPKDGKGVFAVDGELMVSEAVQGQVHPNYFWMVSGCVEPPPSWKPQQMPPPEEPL

As for `O=C(Nc1n[nH]c2cc(-c3ccc(F)cc3)ccc12)C1CC1`, the inhibition is 0.32% in test [1]; 0.15% in test [2]; -0.37% in [3]; 2.04% in [4]; 0.79% in test [5]; 4.81% in [6]. The inhibition in [7] is -0.71%; in test [8], 4.46%; in test [9], 2.08%; in test [10] it was 4.25%; in test [11] it was 3.59%; in test [12] it was 2.65%. The inhibition amounted to 1.94% in test [13]; 4.38% in [14]; 4.67% in test [15]; 0.6% in test [16]; 2.6% in [17]; 5.51% in test [18]. Also, the values for the inhibition in test [19] and in test [20] were 3% and 8.59%, respectively.

Usually inhibition stands for the drop in the measured response relative to a control, in per cent.
